Data taken from PubChem BioAssay AID504454 (NMMLSC, 2011).
The whole screen tested about 340,000 compounds, of which about 1,400 (0.41%) were called active. This is one part of a sample in which actives are shown more often than they occur.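 The calls were made as follows: active = response above a set limit, near 3 SD of response in nonfluorescent compounds (cut at about 42% in these data); inactive = the rest.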

biological target: Beta-2 adrenergic receptor (Homo sapiens) (UniProt P07550); experiment: beta2AR agonists driving receptor internalization, primary screen, cell-based, FAP fluorogen, flow cytometry (AID 504454); conditions: Am2.2-beta2AR cells, stronger effect = higher value, concentration not given here
Sequence (P07550 whole entry, looked up): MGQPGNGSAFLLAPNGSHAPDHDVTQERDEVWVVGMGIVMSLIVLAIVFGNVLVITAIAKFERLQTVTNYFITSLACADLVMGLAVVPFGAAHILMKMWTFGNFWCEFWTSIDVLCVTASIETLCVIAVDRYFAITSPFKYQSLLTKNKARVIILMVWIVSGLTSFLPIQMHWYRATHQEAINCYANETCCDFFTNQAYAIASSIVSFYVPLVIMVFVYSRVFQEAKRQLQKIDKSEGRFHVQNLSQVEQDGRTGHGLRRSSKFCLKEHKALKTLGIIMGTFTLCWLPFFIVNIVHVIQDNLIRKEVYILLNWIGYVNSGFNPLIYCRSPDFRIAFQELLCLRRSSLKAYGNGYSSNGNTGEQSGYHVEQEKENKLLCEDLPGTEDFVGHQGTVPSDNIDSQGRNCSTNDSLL

response, inactive:
O=[N+]([O-])c1ccc(NC(=S)N2CCN(c3ccccn3)CC2)cc1 -2.61%, O=C(COc1ccccc1F)Nc1nc(-c2ccccn2)cs1 -6.34%, COc1ccc(C2c3ccc(O)cc3Oc3ncn(CCCO)c(=N)c32)cc1OC (stereo not given) -10.4%, COCc1cc(C)nc2sc(C(=O)NC3CCCCC3)c(N)c12 -21.3%, O=C(Nc1ccc(N2CCOCC2)cc1)c1ccc(-c2ccccc2[N+](=O)[O-])o1 15.6%, COc1ccc(CCNC(=O)C2CCCN(S(=O)(=O)c3ccc(OC)cc3)C2)cc1 (stereo not given) -1.09%, COc1cc(C2C3=C(CCCC3=O)OC3=C2C(=O)CCC3)ccc1OCC(=O)Nc1ccccc1 3.2%, O=S(=O)(NCCSc1ccccn1)c1ccc(Cl)cc1 -2.74%, COc1ccccc1NC(=O)Nc1nc(CC(=O)Nc2ccccc2F)cs1 1.09%, Cc1cc(C)cc(C(=O)N(CCc2ccccc2)C2=CC3CCC(C2)N3C)c1 (stereo not given) 11.3%, COc1ccc(CCC(=O)c2ccc(OC)cc2)cc1 -1.6%, O=C(O)c1ccc(Cn2cnc3c(=S)nc[nH]c32)cc1 5.59%, CCCn1c(N)c(C(=O)CSc2nnc3n2CCCCC3)c(=O)[nH]c1=O -3.04%, CS(=O)(=O)N1CCN(CC(=O)NC2CCCC2)CC1 -2.25%, O=C(CN1C(=O)C2C3C=CC(C3)C2C1=O)NCC1COc2ccccc2O1 (stereo not given) 1.48%, COc1ccc2ccccc2c1CNc1nnnn1C -4.52%, O=C(N[C@@H](Cc1ccccc1)C(=O)OCc1ccccc1)c1nc[nH]c1C(=O)NC1CCNCC1 -6.96%, COCCNC(=O)C1CCN(S(=O)(=O)c2ccc3c(c2)OCCO3)CC1 -3.08%, COCCn1c(C)cc(C(=O)CSc2nnc(C3CC3)n2C2CC2)c1C 6.93%, CCCOCC(O)CC(CC)C(=O)NNC(=S)Nc1ccccc1 (stereo not given) 2.14%, CCOc1cc(/C=C2/N=C(c3ccc(C(C)(C)C)cc3)OC2=O)cc(Cl)c1OS(C)(=O)=O -2.17%, CCCCN=C1N/C(=C\c2ccco2)C(=O)N1c1ccccc1 0.77%, Cc1cc(C)n(CCNS(=O)(=O)c2ccc(Cl)cc2)n1 -1.1%, O=C(/C=C/c1ccc(Cl)cc1Cl)c1cccnc1 6.98%, CSc1ccc(S(=O)(=O)NCC(=O)OCC(=O)NC2(C#N)CCCCC2)cc1[N+](=O)[O-] 5.12%, CCN(CC)C(=O)CSc1nnc(CNc2ccc(F)cc2)n1Cc1ccco1 -1.42%, O=S(=O)(Nc1ccc2cn[nH]c2c1)c1ccccc1 4.15%, CSCC(=O)N1CCCC(C(=O)c2cc(F)ccc2F)C1 (stereo not given) -14.2%, Cc1ccc(NC(=O)COc2ccc(/C=C3/NC(=O)NC3=O)cc2)cc1 7.62%, CCc1c(SCCC(=O)O)nc2ccccc2c1C -4.7%, CCOCCCNC(=O)c1c[nH]c2cc(C)ccc2c1=O -5.06%, O=C(N/C(=C\c1ccc([N+](=O)[O-])cc1)C(=O)N1CCOCC1)c1cccc(Br)c1 3.33%, C#CCOCCOCCOCCNc1nc(N2CCN(C(=O)[C@H](CCCCN)n3cc(CCC(=O)O)nn3)CC2)nc(N2CCN(C(=O)[C@H](CCCCN)n3cc(CC(C)O)nn3)CC2)n1 (stereo not given in full) 0.88%, CCOC(=O)c1cnc2c(c(C)nn2CC)c1Cl 0.74%, COc1ccccc1/C=C/C(=O)NC(=S)N1CCOCC1 -6.28%, CCOC(=O)c1cnc(SCC(=O)Nc2ccccc2C(=O)OC)nc1N 2.55%, Cc1ccc(C(=O)N/C(=C\c2ccco2)C(=O)N2CCSCC2)cc1C -0.71%, CCN1CCC(=NNC(=O)c2ccc(C)c([N+](=O)[O-])c2)CC1 2.52%, Cc1ccc(S(=O)(=O)NCCc2nnc3ccc(SCc4cccnc4)nn23)cc1 -8.28%, CCN(CC)Cc1csc2ccc(Br)cc12 5.63%, NC(=O)C1CCN(C(=O)/C(=C/c2ccco2)NC(=O)c2ccccc2)CC1 1.8%, C#CCOCCOCCOCCNc1nc(N2CCN(C(=O)Cn3cc(CCO)nn3)CC2)nc(N2CCN(C(=O)Cn3cc(CCCN=C(N)N)nn3)CC2)n1 6.34%, COc1ccc(Cl)cc1N(CC(=O)N/N=C/c1ccc(OCC(N)=O)cc1)S(C)(=O)=O -3.08%, COc1cccc(NC(=O)c2ccc3c(SCC(=O)O)c4c(nc3c2)CCCC4)c1 1.27%, CCCCNC(=S)NNC(=O)c1cc(C)on1 8.38%, CCOC(=O)C1CCCN(C(=O)/C=C/c2ccc(OC)cc2)C1 (stereo not given) 0.35%, NC[C@H](Cc1ccccc1)NCCc1cc(C(F)(F)F)cc(C(F)(F)F)c1 19%, CCCCN(CCCC)CCCNC(=O)CN1C(=O)COc2ccc(S(=O)(=O)N3CCC(C)CC3)cc21 7.21%

response, active:
O=C1C2C3C=CC(C4CC34)C2C(=O)N1/N=C/c1ccc(-c2ccccc2[N+](=O)[O-])o1 (stereo not given) 42.1%, Cn1c(=S)sc2ccc3ccccc3c21 59.5%, Cc1cc(C)c(C2C3=C(Nc4c2c(C)nn4-c2ccccn2)c2ccccc2C3=O)c(C)c1 (stereo not given) 69.5%, COc1ccc(CS(=O)/C(Cl)=C(/Cl)C(=O)Nc2ccc(OC)nc2)cc1 (stereo not given) 52.3%, C#CCOCCOCCOCCNc1nc(N2CCN(C(=O)CCCCCCCCCCNC(=O)[C@H]([C@@H](C)CC)n3cc(CCCCN=C(N)N)nn3)CC2)nc(N2CCN(C(=O)CCCCCCCCCCNC(=O)[C@H](CO)n3cc(CCCSC)nn3)CC2)n1 96.3%, O=C(/C=C/c1ccc(Cl)c([N+](=O)[O-])c1)c1cccnc1 77.9%, CCn1c(SCC(=O)NNC(=O)c2ccc(OC)cc2)nnc1C(C)C 76.2%, O=C(NCCCn1ccnc1)C1CCCN(S(=O)(=O)c2cc(Cl)ccc2Cl)C1 (stereo not given) 105%, NC(N)=N/N=C/c1ccc(OCc2ccc(Cl)cc2Cl)cc1 59.6%, CCOC(=O)/C(C#N)=C/c1ccc(OCC(=O)Nc2ccccc2)c(OC)c1 46.3%, Cc1ccc(Sc2cc(N3CCOCC3)nc(-c3ccccc3)n2)cc1 42.7%, Cc1nnc(SCC(=O)N/N=C/c2cn(-c3ccccc3)nc2-c2ccc(F)cc2)n1-c1ccccc1 54.1%
